# From PubChem BioAssay (NCATS)
# Inconclusive results are not listed. Activity calls are given as the source filed them. Calls come from the whole dose curve; as a rule, active = well fitted cell-killing curve with a large enough effect; inconclusive = small, poorly fitted or top-dose-only effect; inactive = flat fitted curve, though single readings scatter.
# Assay: Cell Viability - LYMP2-017 (AID 972); note: nearly all actives have a fitted effect of over 55% in size
# Settings: LYMP2-017 lymphoblastoid cell viability; series mostly up to 92.2 µM
# From the text: NIH Chemical Genomics Center [NCGC]
# NIH Molecular Libraries Screening Centers Network [MLSCN]
# National Institutes of Environmental Health Sciences [NIEHS]
# National Toxicology Program [NTP]
# We have developed a 1536-well cell-based assay for quantitative high throughput screening (qHTS) against a number of cell lines to determine in vitro cytotoxicity of small molecules. This particular assay uses a human lymphoblastoid cell line (LYMP2-017) purchased from Coriell Institute for Medical Research.
# NCGC Assay Protocol Summary:
# The CellTiter-Glo luminescent cell viability assay (Promega) is a homogeneous method to measure the number of viable cells in culture. The end point readout of this assay is based on quantitation of intracellular ATP, an indicator of metabolic activity, using the luciferase reaction. Luciferase catalyzes the oxidation of beetle Luciferin to oxyluciferin and light in the presence of ATP. The luminescent signal is proportional to amount of ATP present.
# Using the CellTiter-Glo luminescent cell viability assay, the amount of cellular ATP was measured in the lymphoblastoid cell line with complete culture medium following compound treatment for 24 hours. The assay was performed in opaque white Kalypsys 1536-well plates. In the screen, tetraoctylammonium bromide was used as positive control. Library compounds were measured for their ability to cause acute toxicity in the cell line, as reflected by a decrease in intracellular ATP levels, in a concentration-dependent manner. […] AC50 values were determined from concentration-response data modeled with the standard Hill equation.
# qHTS protocol for CellTiter Glo lymphoblastoid cellular assay
# [Step] [Parameter] [Value] [Description]
# 1. Reagent; 5 uL; 2500 lymphoblastoid cells/well
# 2. Time; 5 hr; 37 C incubation
# 4. Controls; 23 nL; Tetraoctylammonium bromide 6.4pM to 92 uM
# 5. Time; 24 hr; 37 C incubation
# 6. Reagent; 5 uL; CellTiter Glo reagent
# 7. Time; 30 min; Room Temperature
# 8. Detection; Luminescence; Viewlux plate reader
# Keywords: cell viability, cytotoxicity, lymphoblastoid cell line, luminescence, NTPHTS, NTPHTS_NCGC, NIEHS, DSSTox, MLSMR, MLSCN, NIH Roadmap, qHTS, NCGC
# Potency is the fitted concentration of half-maximal effect.
row,SMILES,Potency
1,C[C@@H]1CC[C@@]2(OC1)O[C@H]1[C@@H](O)[C@H]3[C@@H]4CC[C@H]5C[C@@H](O[C@@H]6O[C@H](CO)[C@H](O[C@@H]7O[C@H](CO)[C@@H](O)[C@H](O[C@@H]8OC[C@@H](O)[C@H](O)[C@H]8O)[C@H]7O[C@@H]7O[C@H](CO)[C@@H](O)[C@H](O[C@@H]8O[C@H](CO)[C@@H](O)[C@H](O)[C@H]8O)[C@H]7O)[C@H](O)[C@H]6O)[C@H](O)C[C@]5(C)[C@H]4CC[C@]3(C)[C@H]1[C@@H]2C,25.1 µM (active)
2,CC(C)CC(C)Nc1ccc(Nc2ccccc2)cc1 (stereo not given),50.1 µM (active)
3,CN(C)c1ccc(N=O)cc1,1 µM (active)
4,O=Nc1ccc(Nc2ccccc2)cc1,6.31 µM (active)
5,CCCCCCCCn1sccc1=O,3.98 µM (active)
6,O=[N+]([O-])C(Br)Br,7.94 µM (active)
7,C=CC(=O)OCC(CO)(COC(=O)C=C)COC(=O)C=C,5.01 µM (active)
8,c1cc(OCC2CO2)cc(OCC2CO2)c1 (stereo not given),39.8 µM (active)
9,Nc1ccccc1C(=O)OCCc1ccccc1,inactive
10,O=C(O)C1C(C(=O)O)C2(Cl)C(Cl)=C(Cl)C1(Cl)C2(Cl)Cl (stereo not given),inactive
11,CC/C(=C(\c1ccccc1)c1ccc(OCCN(C)C)cc1)c1ccc(O)cc1,39.8 µM (active)
12,O=C1C2(Cl)C3(Cl)C4(Cl)C(Cl)(Cl)C5(Cl)C3(Cl)C1(Cl)C5(Cl)C24Cl (stereo not given),50.1 µM (active)
13,N#CSCSC#N,5.01 µM (active)
14,C#CCO,inactive
15,Clc1ccc(C(c2ccc(Cl)cc2)C(Cl)Cl)cc1,inactive
16,ClC1=C(Cl)C(Cl)(Cl)C(Cl)=C1Cl,6.31 µM (active)
17,OC(c1ccc(Cl)cc1)(c1ccc(Cl)cc1)C(Cl)(Cl)Cl,inactive
18,O=C(CCl)c1ccccc1,10 µM (active)
19,Oc1c(Br)c(Br)c(Br)c(Br)c1Br,inactive
20,O=[N+]([O-])c1cc(C(F)(F)F)cc([N+](=O)[O-])c1Cl,31.6 µM (active)
21,CC(=O)[O-].CC(=O)[O-].O.O.[Cd+2],inactive
22,c1ccc2cc3c(cc2c1)-c1cccc2cccc-3c12,inactive
23,N#CC(Cl)Cl,39.8 µM (active)
24,[CH3][Hg][Cl],3.16 µM (active)
25,FC(F)(F)c1ccc(Cl)cc1,inactive
